Measurements: PubChem BioAssay AID1851 (National Center for Advancing Translational Sciences (NCATS), 2009)
Out of some 16,000 compounds screened, about 5,800 (36%) were called active. Not shown: some 23% with an inconclusive outcome. Calls follow the shape of the dose curve; as a rule, active = well fitted curve in the direction sought with a large enough effect; inconclusive = small, poorly fitted or top-dose-only effect, or effect the other way; inactive = no such curve, though single readings can be large or run the other way. The list shows a part of the results.

Each compound was assayed against Cytochrome P450 2C19 (Homo sapiens) (UniProt P33261) (assay: Cytochrome panel assay with activity outcomes). Conditions: recombinant CYP, pro-luciferin dealkylation, luminescence, p450-cyp2c19; series mostly up to 57.1 µM.
Chain of Cytochrome P450 2C19 (Homo sapiens) (P33261 whole entry, looked up): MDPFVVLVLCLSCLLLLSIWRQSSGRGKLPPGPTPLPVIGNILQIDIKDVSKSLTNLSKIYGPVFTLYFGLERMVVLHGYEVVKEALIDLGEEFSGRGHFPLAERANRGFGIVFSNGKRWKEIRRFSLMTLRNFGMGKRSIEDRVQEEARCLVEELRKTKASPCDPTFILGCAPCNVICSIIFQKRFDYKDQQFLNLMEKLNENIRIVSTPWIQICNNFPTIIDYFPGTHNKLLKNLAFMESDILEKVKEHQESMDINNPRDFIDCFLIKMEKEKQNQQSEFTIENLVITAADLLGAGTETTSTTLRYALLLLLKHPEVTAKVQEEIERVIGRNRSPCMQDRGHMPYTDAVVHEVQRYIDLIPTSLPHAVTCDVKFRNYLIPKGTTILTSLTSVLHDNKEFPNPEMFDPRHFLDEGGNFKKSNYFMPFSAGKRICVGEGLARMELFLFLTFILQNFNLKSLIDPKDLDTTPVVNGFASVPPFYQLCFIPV
% is scaled to controls: 0 for no effect and ±100 for the full control effect.

| SMILES | AC50 | activity, negative = inhibition |
| --- | --- | --- |
| COc1ccc(-c2nc3cnc(N4CCN(C)CC4)nc3n(C)c2=O)cc1 | inactive | – |
| CCCN[C@@H](C)C(=O)Nc1ccccc1C | inactive | – |
| COc1ccc(-n2nc3cc(C)c(NC(=S)NC(=O)c4ccccc4C)cc3n2)cc1 | inactive | – |
| COc1cccc(Nc2ncc3ncc(=O)n(C4CC4)c3n2)c1 | inactive | – |
| O=c1c(-c2cccs2)nc2cncnc2n1-c1ccccc1 | 6.31 µM (active) | – |
| Nc1nc2c(nc(Br)n2[C@@H]2O[C@H]3COP(=O)(O)O[C@H]3[C@@H]2O)c(=O)[nH]1 | inactive | – |
| COc1cccc(C(C(=O)Nc2ccc(F)cc2)N(C(=O)Cn2nnc3ccccc32)C2CC2)c1 (centres undefined) | 20 µM (active) | – |
| Cc1ccc(S(=O)(=O)N[C@H](CO)C(=O)O)cc1 | – | -10.2% [at 11.4 µM] (inactive) |
| Cc1ccc(CONC(=O)/N=C/N(C)C)cc1 | 4.47 µM (active) | – |
| CCOC(=O)C1CCCN(C(=O)/C=C/c2cccc([N+](=O)[O-])c2)C1 (centres undefined) | 14.1 µM (active) | – |
| CC1(C)N=C(N)N=C(N)N1CCCCc1ccccc1 | – | 24% [at 11.4 µM] (inactive) |
| COc1ccc(/C=N/Nc2snc(SC)c2C#N)cc1OC | 5.01 µM (active) | – |
| CCN(CC)c1ccc(SS(=O)(=O)O)cc1 | 7.08 µM (active) | – |
| O=C(Nc1cccc2ncccc12)c1cccc(F)c1 | inactive | – |
| N[C@H](C(=O)N[C@@H]1C(=O)N2C(C(=O)O)=C(Cl)CS[C@@H]12)c1ccccc1 | inactive | – |
| CCNc1ncc2nc(-c3ccc(F)cc3)c(=O)n(CCOC)c2n1 | inactive | – |
| CCCCCCCCCCCCCCCCCCNC(=O)OC[C@@H](COP(=O)([O-])OCC[n+]1ccsc1)OC | inactive | – |
| COc1ccc2oc(-c3ccc(C)c(NC(=O)CSc4ccc(Cl)cc4)c3)nc2c1 | 0.562 µM (active) | – |
| Cc1ccc2nc(/C(C#N)=C\c3ccc(OC(=O)c4cccs4)cc3)[nH]c2c1 | 2.24 µM (active) | – |
| O=Nc1c(O)n(Cc2cccc(Cl)c2)c2ccccc12 | 3.55 µM (active) | – |
| Cc1c(C)c2c(C)[nH]nc2oc1=O | 17.8 µM (active) | – |
| NC(=O)c1ccc[n+](CC(=O)OCCC23CC4CC(CC(C4)C2)C3)c1 | inactive | – |
| CC(CO)Nc1nc(SCc2ccccc2)nc2sc3c(c12)CCC3 (centres undefined) | 3.16 µM (active) | – |
| COc1ccc(CCN2C(=NC(=O)CCC(=O)O)SC3CS(=O)(=O)CC32)cc1 (centres undefined) | 14.1 µM (active) | – |
| O=C(N/N=C1/C[C@@H](O)[C@@H](O)[C@@H]2[C@H]3C(=O)N(c4ccc(F)cc4F)C(=O)[C@@H]3CC[C@H]12)OCc1ccccc1 | – | -27.3% [at 11.4 µM] (inactive) |
| COc1ccc(/C=C2\SC(=O)N(CCNC(=O)C3CC(=O)N(c4ccccc4)C3)C2=O)cc1 (centres undefined) | 14.1 µM (active) | – |

| SMILES | AC50 | activity, negative = inhibition |
| --- | --- | --- |
| CCOc1ccc2[nH]c(=O)c(CN(CCc3ccccc3)C(=O)N3CCOCC3)cc2c1 | 11.2 µM (active) | – |
| CCN(CC)c1ccc(C(=O)OCc2cc(=O)oc3cc(O)ccc23)cc1 | 0.355 µM (active) | – |
| CN1CCN(CCc2ccc(Cl)c(Cl)c2)CC1 | inactive | – |
| COc1ccc(CCN(C(=O)C(F)(F)F)C(C(=O)NC2CCCC2)c2cccs2)cc1 (centres undefined) | 2 µM (active) | – |
| O=C(NCCCc1ccccc1)c1cccs1 | 2.51 µM (active) | – |
| COc1ccc(-n2c(C)n[nH]c2=O)cc1 | inactive | – |
| O=C(c1cccc(F)c1)N1CCC[C@@]2(CCN(C(c3ccccc3)c3ccccc3)C2)C1 | inactive | – |
| N#Cc1c(N2CCCCC2)nc(N)c2c(N)nc3c(c12)CC(c1ccccc1)O3 (centres undefined) | 6.31 µM (active) | – |
| CN=C(NC#N)Nc1ccc(C2=NNC(=O)C[C@@H]2C)cc1 | inactive | – |
| Cc1nc2cnc(N(C)C)nc2n(CCC#N)c1=O | inactive | – |
| c1ccc2nc(C3=NCCN3)ccc2c1 | inactive | – |
| O=C(N=NC(=O)c1ccc2c(O)n(C3CCCCC3)c(O)c2c1)c1cccnc1 | inactive | – |
| CCOc1c2ccc(C(=O)NCc3cc(C(F)(F)F)cc(C(F)(F)F)c3)cc2nn1C | 28.2 µM (active) | – |
| Cc1cnc(CNc2cc(-c3ccccc3C)ncn2)cn1 | inactive | – |
| CC(C)(CNC(=O)c1ccc([N+](=O)[O-])c(Cl)c1)CNC(=O)c1ccc([N+](=O)[O-])c(Cl)c1 | 2.24 µM (active) | – |
| O=C(CCCn1c(=S)[nH]c2ccc(Br)cc2c1=O)N1CCN(c2ccccn2)CC1 | 2.51 µM (active) | – |
| O=C(O)c1ccc(Oc2nc3ccccc3s2)cc1 | 3.98 µM (active) | – |
| Cc1nc(NC(=O)c2ccccc2)sc1-c1csc(Nc2cccc(F)c2)n1 | 0.562 µM (active) | – |
| Cc1ccc(NC(=O)NCCCc2ccccc2)cc1 | 2.51 µM (active) | – |
| COc1ccc2[nH]cc(CCNc3ncncc3-c3ccc(C(=O)N(C)C)cc3)c2c1 | 10 µM (active) | – |
| Cc1ccccc1C(=O)Nc1ccc(N2CCOCC2)nc1 | inactive | – |
| NC(=O)N/N=C\c1ccc([N+](=O)[O-])o1 | inactive | – |
| COc1ccc2[nH]cc(CCNc3ccnc(-c4ccccc4C)n3)c2c1 | 2.51 µM (active) | – |
| N#Cc1ccc(C(c2nnnn2Cc2ccccc2)N2CCCC2)cc1 (centres undefined) | 11.2 µM (active) | – |
| C[N+](C)(CCCCCC[N+](C)(C)CCCN1C(=O)c2cccc3cccc(c23)C1=O)CCCN1C(=O)c2cccc3cccc(c23)C1=O | inactive | – |
| COc1ccc2nc(SCC(=O)NN)cc(C)c2c1 | inactive | – |

| SMILES | AC50 | activity, negative = inhibition |
| --- | --- | --- |
| COc1ccccc1-c1c(C(F)(F)F)oc2cc(OC(=O)c3cccc([N+](=O)[O-])c3C)ccc2c1=O | 0.631 µM (active) | – |
| Cc1cc(C)n(-c2nc3ccccc3c(=O)n2OCc2ccc(Cl)cc2)n1 | 0.398 µM (active) | – |
| CN(C)Cc1ccccc1-c1cc(-n2ccnc2)ncn1 | 25.1 µM (active) | – |
| COc1ccc(/C=N/NC(=S)NC2CCS(=O)(=O)C2)cc1OC (centres undefined) | inactive | – |
| N#CCSc1nc2cc(C(=O)N3CCCC3)ccc2c(=O)n1Cc1ccccc1 | 11.2 µM (active) | – |
| O=C(O)c1nn(-c2ccc(Cl)cc2)c2c1C(=O)c1ccccc1C2=O | – | 4.89% [at 11.4 µM] (inactive) |
| c1ccc2c3c([nH]c2c1)[C@@H]1[C@H]2CC[C@H]([C@H]4CCCN[C@H]42)N1CC3 | – | 1.6% [at 25.6 µM] (inactive) |
| CCC(C)NC(=O)c1c(C)cc(=O)oc1C (centres undefined) | inactive | – |
| COc1ccc(-n2c(=O)c(-c3ccc(F)c(F)c3)nc3cncnc32)cc1 | inactive | – |
| COC(=O)c1cccc(NC(=O)Nc2ccc(Cl)c(Cl)c2)c1 | 3.98 µM (active) | – |
| Cc1cccc(CNc2nc(-c3ccoc3)nc3ccccc23)c1 | 7.94 µM (active) | – |
| Cn1c(C[C@@H](O)c2nc3ccccc3n2C)nc2ccccc21 | – | -23.7% [at 11.4 µM] (inactive) |
| CN(C)CCCN1CC(C(=O)O)CC1=O (centres undefined) | inactive | – |
| CN(C)CCCN1c2ccc3ccccc3c2Sc2cccc(Cl)c21 | 5.01 µM (active) | – |
| COC(=O)c1c(NC(C)=O)sc(Cc2ccccc2)c1C | 4.47 µM (active) | – |
| CCN1C(=O)C(CC(=O)Nc2ccc(OC)cc2)N(Cc2cccnc2)C1=S (centres undefined) | 1.26 µM (active) | – |
| NCCSC[C@H](N)C(=O)O | – | -6.06% [at 11.4 µM] (inactive) |
| N#Cc1cccc(NC(=O)N2CC[C@@]3(CCCN(C(=O)c4ccncc4)C3)C2)c1 | inactive | – |
| COc1ccc(-c2nc3cnc(OC)nc3n(Cc3cccc(OC)c3)c2=O)cc1 | inactive | – |
| CCc1ccc(OCC(=O)NNC(=O)CSc2ncnc3sc(C)c(C)c23)cc1 | 11.2 µM (active) | – |
| CCOC(=O)C(CC)(CC)C(=O)/C=C/c1ccc(Br)cc1 | 2.82 µM (active) | – |
| Cc1cc(O)c(-c2cc(O)c(C)cc2O)cc1O | 0.794 µM (active) | – |
| COC(=O)N1CCC2(CCCN(c3ccccn3)C2)CC1 | 3.16 µM (active) | – |
| C/C(CCN1CCCc2nc(C)c(C)cc21)=N\O[C@@H](C)CN1CCCCc2nc(C)c(C)cc21 | – | 9.26% [at 11.4 µM] (inactive) |
| Cc1ccc(CSc2nc3c(c(SCC(=O)O)n2)CCCC3)cc1 | inactive | – |
| Cc1ccc2ncc([N+](=O)[O-])n2c1 | inactive | – |

| SMILES | AC50 | activity, negative = inhibition |
| --- | --- | --- |
| c1cncc(-c2ccc3ncnc(NC4CCNCC4)c3c2)c1 | inactive | – |
| CCN1C(=O)/C(=C2\SC(N3CCCCC3)=NC2=O)c2ccccc21 | 14.1 µM (active) | – |
| Cc1ccc([N+](=O)[O-])cc1NC(=S)NC(=O)C(C)(C)C | 2 µM (active) | – |
| O=C(NCC1CCCO1)C1c2ccccc2C(=O)N1Cc1ccc2c(c1)OCO2 (centres undefined) | inactive | – |
| CS(=O)(=O)N1CCC2(CCN(C(=O)Nc3cccc(F)c3)CC2)CC1 | inactive | – |
| Cc1ccc(NC(=O)CCC(=O)c2ccc(F)cc2)cc1Cl | 3.98 µM (active) | – |
| O=C(Nc1cc2c(oc1=O)CCCC2=O)c1ccc(Cl)cc1 | 22.4 µM (active) | – |
| O=C(CCNC(=O)Cn1ccc2ccccc2c1=O)NCCCN1CCN(c2ccc(F)cc2)CC1 | inactive | – |
| CSc1nc(N)nc(SCC(=O)Nc2ccc(Cl)cc2)c1C#N | 0.708 µM (active) | – |
| CCN(CC)S(=O)(=O)c1ccc2c(c1)nc(SCC(=O)N1CCOCC1)n2-c1ccccc1OC | inactive | – |
| O=c1cnc2cnc(Oc3ccccc3)nc2n1Cc1cccs1 | 1.26 µM (active) | – |
| Cc1ccccc1OCC(=O)NC(=S)Nc1ccc(N2CCOCC2)c(Cl)c1 | inactive | – |
| CCC(=O)Nc1c2c(nc3c1CCC3)CCCC2 | inactive | – |
| N#Cc1c2c(c(-n3cnc4ccccc43)n3c1nc1ccccc13)CCC2 | inactive | – |
| COC(=O)[C@@H]1O[C@@H](SCCN)[C@@H](O)[C@H](O)[C@H]1O | – | 31.9% [at 11.4 µM] (inactive) |
| C#CCCCO/N=C1/C[C@@H](O)[C@@H](O)[C@@H]2[C@@H]3C(=O)N(C[C@@H]4CCCO4)C(=O)[C@H]3CC[C@@H]12 | – | 1.94% [at 11.4 µM] (inactive) |
| Cc1ccccc1Cn1c(Cc2ccccc2)nc2ccccc21 | 2 µM (active) | – |
| CCn1c(=O)c2[nH]c(-c3ccccc3)nc2n(CC)c1=O | inactive | – |
| CCn1c(SCC(=O)NC(=O)NCc2ccco2)nnc1-c1cccs1 | 14.1 µM (active) | – |
| COc1cccc(CNCCNC(=O)c2nonc2N)c1 | 15.8 µM (active) | – |
| COc1ccccc1-c1ccc2ncnc(NCc3cccnc3)c2c1 | 0.00794 µM (active) | – |
| Cc1nc2cnc(Oc3cccc(Cl)c3)nc2n(C[C@H]2CCCO2)c1=O | inactive | – |
| COc1ccc(Sc2ccc(NC(=O)c3ccccc3Cl)cc2C#N)cc1 | 2.82 µM (active) | – |
| CCCCC(=O)Nc1ccc(C(=O)NNC(=O)CCc2ccccc2)cc1 | inactive | – |
| N[C@H](Cn1ccc(=O)n(Cc2ccccc2C(=O)O)c1=O)C(=O)O | inactive | – |
| CC(C)NC(=O)N1CC2(CCN(S(=O)(=O)c3ccccc3)CC2)C1 | inactive | – |
